# Assay results as given in the supplement of paper PMC8728848.
# Shown is part of a subset that was picked to be rich in the strongest signals.
# Key:
# Assay in all cases: glycan array binding signal (z-score within array); higher = stronger binding
# Details in all cases: glycan notation: IUPAC condensed, linker removed
# Gal3S(b1-3)GalNAc = molecular target: Gal3S(b1-3)GalNAc
# Procedure, shortened: (§1)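 Negative Z-scores can be read as non-binding. The Z-score is calculated within each array and then averaged across arrays of one protein sequence at different concentrations or buffers and across linkers. Arrays, 3228 in all, were curated from the Consortium for Functional Glycomics database and kept only where the protein sequence was available.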
# Gal3S(b1-4)GlcNAc6S = molecular target: Gal3S(b1-4)GlcNAc6S
# Procedure, shortened: as §1
# Gal6S(b1-4)Glc = molecular target: Gal6S(b1-4)Glc
# Procedure, shortened: as §1
# [1] = molecular target: GalNAc(a1-3)GalNAc(b1-3)Gal(a1-4)Gal(b1-4)GlcNAc
# Procedure, shortened: as §1
# [2] = molecular target: GlcA3S(b1-3)Gal(b1-4)GlcNAc(b1-2)Man
# Procedure, shortened: as §1
# [3] = molecular target: GlcA3S(b1-3)Gal(b1-4)GlcNAc(b1-3)Gal(b1-4)Glc
# Procedure, shortened: as §1
# [4] = molecular target: GlcNAc(a1-4)Gal(b1-4)GalNAc
# Procedure, shortened: as §1
# [5] = molecular target: GlcNAc(b1-2)Man(a1-3)[GlcNAc(b1-4)][GlcNAc(b1-2)Man(a1-6)]Man(b1-4)GlcNAc(b1-4)GlcNAc
# Procedure, shortened: as §1
# [6] = molecular target: GlcNAc(b1-2)Man(a1-3)[GlcNAc(b1-4)][GlcNAc(b1-2)Man(a1-6)]Man(b1-4)GlcNAc(b1-4)[Fuc(a1-6)]GlcNAc
# Procedure, shortened: as §1
# [7] = molecular target: GlcNAc(b1-2)[GlcNAc(b1-4)]Man(a1-3)[GlcNAc(b1-4)][GlcNAc(b1-2)Man(a1-6)]Man(b1-4)GlcNAc(b1-4)GlcNAc
# Procedure, shortened: as §1
# [8] = molecular target: GlcNAc(b1-3)Gal(b1-4)GlcNAc(b1-6)[Gal(b1-3)]GalNAc
# Procedure, shortened: as §1
# [9] = molecular target: Man(a1-3)[Man(a1-6)]Man(a1-6)[Man(a1-3)]Man(b1-4)GlcNAc(b1-4)GlcNAc
# Procedure, shortened: as §1
# Neu5Ac(a2-3)Gal = molecular target: Neu5Ac(a2-3)Gal
# Procedure, shortened: as §1
# [10] = molecular target: Neu5Ac(a2-3)Gal(b1-3)GalNAc(b1-3)Gal(a1-4)Gal(b1-4)Glc
# Procedure, shortened: as §1
# [11] = molecular target: Neu5Ac(a2-3)Gal(b1-4)GlcNAc(b1-2)Man(a1-3)[GlcNAc(b1-2)Man(b1-4)GlcNAc(b1-2)Man(a1-6)]Man(b1-4)GlcNAc(b1-4)GlcNAc
# Procedure, shortened: as §1
# [12] = molecular target: Neu5Ac(a2-3)Gal(b1-4)GlcNAc(b1-2)Man(a1-3)[Neu5Ac(a2-3)Gal(b1-4)GlcNAc(b1-2)Man(a1-6)]Man(b1-4)GlcNAc(b1-4)[Fuc(a1-6)]GlcNAc
# Procedure, shortened: as §1
# [13] = molecular target: Neu5Ac(a2-3)Gal(b1-4)GlcNAc(b1-2)[Neu5Ac(a2-3)Gal(b1-4)GlcNAc(b1-4)]Man(a1-3)[GlcNAc(b1-4)][Neu5Ac(a2-3)Gal(b1-4)GlcNAc(b1-2)[Neu5Ac(a2-3)Gal(b1-4)GlcNAc(b1-6)]Man(a1-6)]Man(b1-4)GlcNAc(b1-4)GlcNAc
# Procedure, shortened: as §1
# [14] = molecular target: Neu5Ac(a2-3)Gal(b1-4)GlcNAc(b1-2)[Neu5Ac(a2-3)Gal(b1-4)GlcNAc(b1-4)]Man(a1-3)[GlcNAc(b1-4)][Neu5Ac(a2-3)Gal(b1-4)GlcNAc(b1-4)Man(a1-6)]Man(b1-4)GlcNAc(b1-4)GlcNAc
# Procedure, shortened: as §1
# [15] = molecular target: Neu5Ac(a2-3)Gal(b1-4)GlcNAc(b1-3)Gal(b1-4)GlcNAc(b1-3)Gal(b1-4)GlcNAc(b1-2)Man(a1-3)[Neu5Ac(a2-3)Gal(b1-4)GlcNAc(b1-3)Gal(b1-4)GlcNAc(b1-3)Gal(b1-4)GlcNAc(b1-2)Man(a1-6)]GalNAc
# Procedure, shortened: as §1
# [16] = molecular target: Neu5Ac(a2-3)Gal(b1-4)GlcNAc(b1-3)Gal(b1-4)GlcNAc(b1-3)GalNAc
# Procedure, shortened: as §1
# [17] = molecular target: Neu5Ac(a2-6)Gal(b1-4)GlcNAc(b1-2)Man(a1-3)[Neu5Ac(a2-6)Gal(b1-4)GlcNAc(b1-2)Man(a1-6)]Man(b1-4)GlcNAc(b1-4)GlcNAc
# Procedure, shortened: as §1
# [18] = molecular target: Neu5Ac(a2-6)Gal(b1-4)GlcNAc(b1-2)Man(a1-3)[Neu5Ac(a2-6)Gal(b1-4)GlcNAc(b1-2)Man(a1-6)]Man(b1-4)GlcNAc(b1-4)[Fuc(a1-6)]GlcNAc
# Procedure, shortened: as §1
# [19] = molecular target: Neu5Ac(a2-6)Gal(b1-4)GlcNAc(b1-2)Man(a1-6)[Man(a1-3)]Man(b1-4)GlcNAc(b1-4)GlcNAc
# Procedure, shortened: as §1
# [20] = molecular target: Neu5Ac(a2-6)Gal(b1-4)GlcNAc(b1-3)Gal(b1-4)GlcNAc(b1-3)[Neu5Ac(a2-6)Gal(b1-4)GlcNAc(b1-3)Gal(b1-4)GlcNAc(b1-6)]GalNAc
# Procedure, shortened: as §1
# Neu5Ac(a2-6)GalNAc = molecular target: Neu5Ac(a2-6)GalNAc
# Procedure, shortened: as §1
# Neu5Ac(a2-8)Neu5Ac = molecular target: Neu5Ac(a2-8)Neu5Ac
# Procedure, shortened: as §1
# [21] = molecular target: Neu5Ac(a2-8)Neu5Ac(a2-3)Gal(b1-3)GalNAc(b1-4)[Neu5Ac(a2-8)Neu5Ac(a2-3)]Gal(b1-4)Glc
# Procedure, shortened: as §1
# [22] = molecular target: Neu5Ac(a2-8)Neu5Ac(a2-8)Neu5Ac(a2-8)Neu5Ac(a2-3)[GalNAc(b1-4)]Gal(b1-4)Glc
# Procedure, shortened: as §1
# [23] = molecular target: Neu5Ac9Ac(a2-3)Gal(b1-3)GlcNAc
# Procedure, shortened: as §1
# [24] = molecular target: Neu5Gc(a2-8)Neu5Gc(a2-3)Gal(b1-4)GlcNAc(b1-3)Gal(b1-4)GlcNAc
# Procedure, shortened: as §1
binder,measurement,setting,value
"AAL (Agrocybe aegerita), Q6WY08 (protein) MQGVNIYNISAGTSVDLAAPVTTGDIVTFFSSALNLNAGAGNPNNTTLNLFAENGAYLLHIAFRLQENVIIFNSRQPDGPWLVEQRVSDVANQFAGIDGKAMVTVFDHGDKYQVVINEKTVIQYTKQISGLTLSLSYNATEETSIFSTVVEAVTYTGLALEHHHHHH",glycan array binding signal (z-score),Gal3S(b1-3)GalNAc,9.4
same,glycan array binding signal (z-score),Gal3S(b1-4)GlcNAc6S,3.66
same,glycan array binding signal (z-score),Gal6S(b1-4)Glc,-0.141
same,glycan array binding signal (z-score),[1],-0.137
same,glycan array binding signal (z-score),[2],6.26
same,glycan array binding signal (z-score),[3],10.9
same,glycan array binding signal (z-score),[4],-0.152
same,glycan array binding signal (z-score),[5],-0.151
same,glycan array binding signal (z-score),[6],-0.151
same,glycan array binding signal (z-score),[7],-0.14
same,glycan array binding signal (z-score),[8],-0.134
same,glycan array binding signal (z-score),[9],-0.118
same,glycan array binding signal (z-score),Neu5Ac(a2-3)Gal,-0.138
same,glycan array binding signal (z-score),[10],1.72
same,glycan array binding signal (z-score),[11],5.88
same,glycan array binding signal (z-score),[12],3.85
same,glycan array binding signal (z-score),[13],2.98
same,glycan array binding signal (z-score),[14],5.72
same,glycan array binding signal (z-score),[15],-0.107
same,glycan array binding signal (z-score),[16],-0.106
same,glycan array binding signal (z-score),[17],-0.134
same,glycan array binding signal (z-score),[18],-0.131
same,glycan array binding signal (z-score),[19],-0.148
same,glycan array binding signal (z-score),[20],-0.138
same,glycan array binding signal (z-score),Neu5Ac(a2-6)GalNAc,-0.164
same,glycan array binding signal (z-score),Neu5Ac(a2-8)Neu5Ac,-0.146
same,glycan array binding signal (z-score),[21],-0.138
same,glycan array binding signal (z-score),[22],-0.132
same,glycan array binding signal (z-score),[23],-0.156
same,glycan array binding signal (z-score),[24],2.45
